From PubChem BioAssay (Tox21)
Inconclusive results are not listed. Where a call stands in place of a potency, no number is given. Values without a mark were called inactive. Calls of active or inactive are those of the source. The call rests on the fitted dose curve; in most records, active means well fitted cell-killing curve with a large enough effect in the repeat runs; inconclusive means weak or mixed curves; inactive means flat fitted curve, though single readings scatter.
Potency means the concentration at half of the fitted maximal effect.

Experiment: qHTS RealTime-Glo MT Cell Viability Assay in HepG2 cells - 24 hour (AID 1224867); further: nearly all actives have a fitted effect of over 50% in size
Settings: RealTime-Glo luminescence; series mostly up to 76.8 µM; activity change, negative = cytotoxicity: at the top concentration
From the text: U.S. Tox21 Program National Center for Advancing Translational Sciences [NCATS] NIH Chemical Genomics Center [NCGC] U.S. Environmental Protection Agency [EPA] National Institutes of Environmental Health Sciences [NIEHS] National Toxicology Program [NTP] U.S. Food and Drug Administration [FDA] Tox21 Assay Overview: Measure of cell viability is critical in the cell-base assay. Analysis of cell viability is necessary for the characterization of cell responses to cytotoxic drugs and environmental stress. A RealTime-Glo MT Cell Viability Assay to monitor cell viability in real time of continues cell culture during 40 hours of compound treatment was used to screen Tox21 10K library compounds in HepG2 cells. The RealTime-Glo MT Cell Viability Assay is a nonlytic, homogeneous, bioluminescent method to measure cell viability in real time using a simple, plate-based method. The assay involves adding NanoLuc luciferase and a cell-permeant prosubstrate to cells in culture. Viable cells reduce the proprietary prosubstrate to generate a substrate for NanoLuc luciferase. This substrate diffuses from cells into the surrounding culture medium, where it is rapidly used by the NanoLuc Enzyme to produce a luminescent signal. The signal correlates with the number of viable cells, making the assay well suited for cytotoxicity studies.
Tox21 Assay Protocol Summary: The mixture of HepG2 cell suspension and reagents were dispensed at 600cells/6 ul/well in 1536-well tissue culture treated black solid bottom plates using a Multidrop dispenser. After the assay plates were incubated at a 37 C/5% CO2 incubator for 5 hours, 23 nL of compounds dissolved in DMSO, positive and negative controls was transferred to the assay plate by a pintool work station. The plates were incubated at 37 C for 40 hours. The luminescence intensity were measured at 0h, 8h, 16h, 24h, 32h and 40h time points using ViewLux plate reader during compound treatment.
In the case of NC(=S)NNC(N)=S, the Potency is reported as “inactive”. In the case of COC(=O)c1cccnc1, the Potency is reported as “inactive”. In the case of CCNc1ccccc1, the Potency is reported as “inactive”. For CCCCCCO, the Potency was “inactive”. In the case of CC(=O)Oc1ccc(C)cc1, the Potency is reported as “inactive”. With CN(C)c1ccc(O)c2c1C[C@H]1C[C@H]3[C@H](N(C)C)C(=O)C(C(N)=O)=C(O)[C@@]3(O)C(=O)C1=C2O the “activity change, negative = cytotoxicity” value was -4.1% [at 35.3 µM]. For COCCOC(=O)c1ccccc1C(=O)OCCOC, the Potency was “inactive”. In the case of CC(C)(C#N)c1cc(Cn2cncn2)cc(C(C)(C)C#N)c1, the Potency is reported as “inactive”. In the case of O=c1[nH]cnc2[nH]ncc12, the Potency is reported as “inactive”. With O=S(=O)(O)c1ccccc1 the Potency was “inactive”. For c1ccc2c(c1)Cc1ccccc1-2, the Potency was “inactive”. For Nc1nc(N)nc(-c2ccccc2)n1, the Potency was “inactive”. For CC(C)(Oc1ccc(CCNC(=O)c2ccc(Cl)cc2)cc1)C(=O)O, the Potency was “inactive”. With CC1(C)S[C@@H]2[C@H](NC(=O)COc3ccccc3)C(=O)N2[C@H]1C(=O)O the Potency was “inactive”. In the case of CCNc1cccc(C)c1, the Potency is reported as “inactive”. With NCCN1CCNCC1 the Potency was “inactive”. In the case of CC(=O)OCCOC(C)=O, the Potency is reported as “inactive”. For CN/C(=C\[N+](=O)[O-])NCCSCc1csc(CN(C)C)n1, the Potency was “inactive”. With CC(C)CCCCCCCOC(=O)CCCCC(=O)OCCCCCCCC(C)C the Potency was “inactive”. For C[C@]12CC[C@@H]3c4ccc(O)cc4CC[C@H]3[C@@H]1C[C@@H](O)[C@@H]2O, the Potency was “inactive”. For COc1cc(OC)c(C(=O)CCCN2CCCC2)c(OC)c1, the Potency was “inactive”. In the case of CCCOC(=O)c1ccccc1, the Potency is reported as “inactive”. For CC(C)(C)c1cc(Cc2cc(C(C)(C)C)c(O)c(C(C)(C)C)c2)cc(C(C)(C)C)c1O, the Potency was “inactive”. For Clc1ccccn1, the Potency was “inactive”. For COc1ccc(OC)cc1, the Potency was “inactive”. With COCCCN the Potency was “inactive”. In the case of CCO[Si](CCC#N)(OCC)OCC, the Potency is reported as “inactive”. With CC(=O)CC(C)(C)O the Potency was “inactive”. In the case of O=C1CCCC1, the Potency is reported as “inactive”. For OCc1cccc(Oc2ccccc2)c1, the Potency was “inactive”. For C=CCc1ccc(OC)c(OC)c1, the Potency was “inactive”. For CCCCCCCC=O, the Potency was “inactive”. In the case of COc1ccc(C)cc1N, the Potency is reported as “inactive”. In the case of O=C(O)Cn1c(=O)n(Cc2ccc(Br)cc2F)c(=O)c2ccc(Cl)cc21, the Potency is reported as 38.9 µM (active). With NCCNCCN the Potency was “inactive”. For CCOCCOCCOCCO, the Potency was “inactive”. With C=CC(C)CCCC(C)(C)O (stereo not given) the Potency was “inactive”. For CC(CCl)OP(=O)(OC(C)CCl)OC(C)CCl (stereo not given), the Potency was “inactive”. For C=C(C)C(=O)OCC(C)C, the Potency was “inactive”. In the case of C=C(C)CNCC, the Potency is reported as “inactive”.
